5 molecules from PubChem BioAssay (Tox21) can be followed below.

Unmarked numbers belong to inactive results. Records with an inconclusive call do not appear. Calls of active or inactive are those of the source. Unless noted, the call rests on the fitted dose curve; in most records, active means well fitted curve in the direction sought with a large enough effect in the repeat runs; inconclusive means weak or mixed curves; inactive means no such curve, though single readings can be large; an effect the other way counts as inactive or inconclusive.

Experiment [1] can be described thus: qHTS assay to identify small molecule antagonists of the estrogen related receptor (ERR) signaling pathway from Tox21 library - cell viability counter screen (AID 1224834). Further: nearly all actives have a fitted effect of over 30% in size. Further: potency means the concentration at half of the fitted maximal effect. Summed up: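 ERR reporter cells, 2,000 per well, rested 6 h, then exposed to compound in DMSO for 17.5 hours at 37 C. Viability read as fluorescence after 30 min with CellTiter-Fluor.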
Background: qHTS replaces the single test concentration by a dilution series.

The target of experiment [2] is Luciferin 4-monooxygenase (Photinus pyralis) (UniProt P08659). The experiment is described as follows: qHTS assay to identify small molecule inhibitors of firefly luciferase (AID 1224835). Further: on the % scale 0 is the no-effect control and ±100 the full control effect; nearly all actives have a fitted effect of over 25% in size. The gist of the method:
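Inhibition of purified Photinus luciferase is measured by luminescence. Substrate levels (D-luciferin, ATP) sit at their KM values. Each compound is tested in a concentration series.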

Experiment [3] deals with Nuclear receptor subfamily 1 group I member 3 (Homo sapiens) (UniProt Q14994). In words: qHTS assay to identify small molecule antagonists of the constitutive androstane receptor (CAR) signaling pathway (AID 1224838). Further: on the % scale 0 is the no-effect control and ±100 the full control effect; nearly all actives have a fitted effect of over 40% in size. The gist of the method:
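HepG2 cells stably carrying hCAR and a CYP2B6-2.2kb luciferase reporter, seeded 4 hrs before compound (15 concentrations). Stimulated with 50 nM CITCO for 24 hr at 37 C. ONE-Glo luminescence read after 30 min at room temperature.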

Experiment [4] can be described thus: qHTS assay to identify small molecule antagonists of the estrogen related receptor signaling pathway with the pleiotropic PPARgamma coactivator (PGC) from Tox21 10K library (AID 1224841; call rule not given here; further: actives are mostly falling curves and most rising ones were filed inactive; nearly all actives have a fitted effect of over 50% in size; further: potency means the concentration at half of the fitted maximal effect). Summed up: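 PGC/ERR cell line, 2,000 cells/well, pre-incubated 6 hours at 37 C, then exposed to compounds for 18 hours at 37 C; luciferase read with One-Glo luminescence after 30 min at room temperature.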

The nature of experiment [5]: qHTS assay to identify small molecule agonists of the estrogen related receptor signaling pathway with the pleiotropic PPARgamma coactivator (PGC) from Tox21 10K library (AID 1224842). Further: on the % scale 0 is the no-effect control and ±100 the full control effect; nearly all actives have a fitted effect of over 15% in size. Summed up: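 Luminescence from One-Glo (30 min, room temperature) measured after PGC/ERR cells had 18 h at 37 C with pinned compound (23 nL in DMSO). Cells had been seeded at 2,000 per well and pre-incubated 6 h.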

The target in experiment [6] is Thyrotropin receptor (Homo sapiens) (UniProt P16473). In words: qHTS assay to identify small molecule agonists of the thyroid stimulating hormone receptor (TSHR) signaling pathway (AID 1224843; calls by dose curve; further: nearly all actives have a fitted effect of over 45% in size; further: potency means the concentration at half of the fitted maximal effect; on activation: on the % scale 0 is the no-effect control and ±100 the full control effect). The gist of the method: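 HEK293 cells stably bearing the thyrotropin receptor were plated at 800 cells/well and challenged with compound (30 min, RT). Accumulated cAMP was quantified via cAMP-d2 competing for cryptate-tagged antibody.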
Sequence of Thyrotropin receptor (Homo sapiens) (P16473 whole entry, looked up): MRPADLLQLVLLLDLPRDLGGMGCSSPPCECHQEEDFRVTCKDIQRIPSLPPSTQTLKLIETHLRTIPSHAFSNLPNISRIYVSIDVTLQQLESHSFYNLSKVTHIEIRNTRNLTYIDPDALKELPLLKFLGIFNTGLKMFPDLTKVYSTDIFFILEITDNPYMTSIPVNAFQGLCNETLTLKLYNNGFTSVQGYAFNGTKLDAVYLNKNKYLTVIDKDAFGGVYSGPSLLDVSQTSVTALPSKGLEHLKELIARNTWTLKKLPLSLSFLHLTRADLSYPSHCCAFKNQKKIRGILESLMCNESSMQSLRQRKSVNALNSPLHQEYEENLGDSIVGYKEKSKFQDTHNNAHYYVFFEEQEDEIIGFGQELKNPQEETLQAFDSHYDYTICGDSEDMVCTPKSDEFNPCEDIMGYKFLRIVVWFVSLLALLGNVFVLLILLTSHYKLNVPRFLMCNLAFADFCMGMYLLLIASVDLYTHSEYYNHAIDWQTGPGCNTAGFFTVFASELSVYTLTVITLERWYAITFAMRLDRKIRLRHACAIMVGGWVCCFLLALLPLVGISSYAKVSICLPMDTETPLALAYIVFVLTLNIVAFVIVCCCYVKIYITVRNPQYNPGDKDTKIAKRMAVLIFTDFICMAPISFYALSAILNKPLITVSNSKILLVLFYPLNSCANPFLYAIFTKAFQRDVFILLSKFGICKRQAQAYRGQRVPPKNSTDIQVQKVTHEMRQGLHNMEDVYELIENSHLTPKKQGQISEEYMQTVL

Experiment [7] in a line: qHTS assay to identify small molecule agonists of the hypoxia (HIF-1) signaling pathway - cell viability counter screen (AID 1224844; calls by dose curve; further: on the % scale 0 is the no-effect control and ±100 the full control effect; nearly all actives have a fitted effect of over 50% in size). Summed up: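 HRE-bla ME-180 cells, 2,000/well in 0.5% dialyzed FBS medium, treated 17 h at 37C with compounds. Viability read in the same wells as the bla reporter, by CellTiter-Glo luminescence after 30 min at room temperature.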
Experiment [8] in a line: qHTS assay to identify small molecule agonists of H2AX (AID 1224845; active means well fitted activation curve with a large enough effect in the signal ratio in the repeat runs, not every such curve was filed as active; the % refers to the signal ratio; further: on the % scale 0 is the no-effect control and ±100 the full control effect). The gist of the method:
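Phospho-H2AX Ser139 measured by HTRF (ex 320 nm; em 665 and 620 nm) after 24 hr antibody incubation. Compounds, 15 concentrations, 0.76% DMSO, were applied to CHO-K1 cells for 3hr at 37C before lysis.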

Experiment [9] in a line: qHTS assay to identify small molecule agonists of the hypoxia (HIF-1) signaling pathway (AID 1224846; active means well fitted activation curve with a large enough effect in the signal ratio in the repeat runs, not every such curve was filed as active; the % refers to the signal ratio; further: on the % scale 0 is the no-effect control and ±100 the full control effect). The gist of the method: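 HRE-bla ME-180 beta-lactamase reporter cells in medium with 0.5% dialyzed FBS, pre-incubated 5 h then exposed to compounds 17 h at 37C, 5% CO2; reporter induction read with CCF4-AM FRET substrate.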
Experiment [10] can be described thus: qHTS assay to identify small molecule antagonists of the estrogen related receptor (ERR) signaling pathway from Tox21 library (AID 1224848). Further: potency means the concentration at half of the fitted maximal effect; nearly all actives have a fitted effect of over 50% in size. Summed up:
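Reading was by luminescence 30 min after ONE-Glo addition. Before that, ERR cells at 2,000 per well had rested 6 h at 37 C/5% CO2 and then received pin-tooled compounds in DMSO for 18 h at 37 C.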

A short description of experiment [11]: qHTS assay to identify small molecule agonists of the estrogen related receptor (ERR) signaling pathway from Tox21 library (AID 1224849; calls by dose curve; further: on the % scale 0 is the no-effect control and ±100 the full control effect; nearly all actives have a fitted effect of over 15% in size). As to conditions: ERR reporter cell line, ONE-Glo luciferase, 18 h; at 92.4 µM (top of the series) unless noted. Summed up:
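ERR reporter cells (NTP line) pre-incubated 6 hours at 37 C, then exposed to compounds for 18 hours at 37 C. ONE-Glo luciferase luminescence was read after 30 minutes at room temperature.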

Experiment [12] in a line: qHTS RealTime-Glo MT Cell Viability Assay in HepG2 cells - 24 hour (AID 1224867). Further: on the % scale 0 is the no-effect control and ±100 the full control effect; nearly all actives have a fitted effect of over 50% in size. Summed up: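 Real-time, nonlytic viability: 600 HepG2 cells/well mixed with NanoLuc enzyme plus prosubstrate; 5 h settle, compound (DMSO) added by pintool; luminescence monitored over 40 h at 37 C.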
Experiment [13] in a line: qHTS RealTime-Glo MT Cell Viability Assay in HEK293 cells - 32 hour (AID 1224868). Further: nearly all actives have a fitted effect of over 50% in size. Further: potency means the concentration at half of the fitted maximal effect. The gist of the method:
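Cells + reagent dispensed (600 cells/well, HEK293) → 5 h at 37 C/5% CO2 → 23 nL compound in DMSO pinned → 40 h at 37 C → luminescence read at 0, 8, 16, 24, 32, 40 h.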

Experiment [14] in a line: A CellTox Green Cytotoxicity Assay to monitor cytotoxicity in HEK293 cells - 0 hour (AID 1224869). The gist of the method:
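HEK293 cells, 600/well, were preincubated 5 hours and then exposed to compounds at 37 C for up to 40 hours. A cell-impermeant cyanine dye staining dead-cell DNA was read by fluorescence at 0, 8, 16, 24, 32 and 40 h time points.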

Experiment [15] can be described thus: qHTS RealTime-Glo MT Cell Viability Assay in HepG2 cells - 40 hour (AID 1224870). Summed up:
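Real-time viability: cells seeded at 600 per well together with NanoLuc and cell-permeant prosubstrate, compounds added after 5 h incubation. Luminescence tracked at 0, 8, 16, 24, 32 and 40 h of exposure.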

The nature of experiment [16]: qHTS assay to identify small molecule antagonists of the constitutive androstane receptor (CAR) signaling pathway - cell viability counter screen (AID 1224837). Further: nearly all actives have a fitted effect of over 45% in size. Further: potency means the concentration at half of the fitted maximal effect. Summed up:
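HepG2 cells stably carrying hCAR and CYP2B6-2.2kb reporter, stimulated with 50 nM CITCO and compounds at 15 concentrations for 23 h at 37 C. Viability measured by CellTiter-Fluor fluorescence.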

The nature of experiment [17]: qHTS assay to identify small molecule agonists of the constitutive androstane receptor (CAR) signaling pathway - cell viability counter screen (AID 1224836). Further: on the % scale 0 is the no-effect control and ±100 the full control effect; nearly all actives have a fitted effect of over 45% in size. The gist of the method:
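Counter screen multiplexed with the CAR reporter readout: HepG2 cells co-transfected with hCAR and the CYP2B6-2.2kb construct receive a 15-concentration compound series and 0.75 uM PK11195 (final), then CellTiter-Fluor fluorescence is read after 23 h.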

The nature of experiment [18]: qHTS assay to identify small molecule antagonists of the estrogen related receptor signaling pathway with the pleiotropic PPARgamma coactivator (PGC) from Tox21 10K library - cell viability counter screen (AID 1224840; active means well fitted cell-killing curve with a large enough effect in the repeat runs, not every such curve was filed as active; further: on the % scale 0 is the no-effect control and ±100 the full control effect; nearly all actives have a fitted effect of over 40% in size). The gist of the method: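 PGC/ERR cells (2,000/well) plated 6 h, then compound-treated for 17.5 h at 37 C. Viability measured by CellTiter-Fluor fluorescence after 30 min at 37 C, multiplexed with the pathway assay.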

Experiment [19] in a line: qHTS assay to identify small molecule agonists of H2AX - cell viability counter screen (AID 1224847; calls by dose curve; further: top concentration of the series differs between compounds; on the % scale 0 is the no-effect control and ±100 the full control effect; nearly all actives have a fitted effect of over 30% in size). The gist of the method:
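We seed wild-type CHO-K1 cells overnight, treat them for 3 hr at 37C with compounds in 15-concentration series, and quantify remaining viability by CellTiter-Glo luminescence.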

The target of experiment [20] is Nuclear receptor subfamily 1 group I member 3 (Homo sapiens) (UniProt Q14994). In words: qHTS assay to identify small molecule agonists of the constitutive androstane receptor (CAR) signaling pathway (AID 1224839). Further: on the % scale 0 is the no-effect control and ±100 the full control effect; nearly all actives have a fitted effect of over 15% in size. The gist of the method: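 A 15-concentration quantitative screen uses HepG2 cells co-transfected stably with human CAR and CYP2B6-2.2kb reporter. Treatment lasts 24 h with 0.75 uM PK11195 final present; ONE-Glo luminescence is the signal.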
Sequence of Nuclear receptor subfamily 1 group I member 3 (Homo sapiens) (Q14994 whole entry, looked up): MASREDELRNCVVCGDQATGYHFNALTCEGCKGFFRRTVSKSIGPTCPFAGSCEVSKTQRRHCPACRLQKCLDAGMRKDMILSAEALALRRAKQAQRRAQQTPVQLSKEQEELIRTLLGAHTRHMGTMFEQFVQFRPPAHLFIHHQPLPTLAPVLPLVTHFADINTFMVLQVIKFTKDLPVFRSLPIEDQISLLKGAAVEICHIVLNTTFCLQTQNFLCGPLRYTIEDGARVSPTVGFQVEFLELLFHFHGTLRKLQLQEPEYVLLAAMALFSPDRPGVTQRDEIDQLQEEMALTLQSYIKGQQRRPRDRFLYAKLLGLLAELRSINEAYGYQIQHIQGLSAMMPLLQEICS

Sequence of Luciferin 4-monooxygenase (Photinus pyralis) (P08659 whole entry, looked up): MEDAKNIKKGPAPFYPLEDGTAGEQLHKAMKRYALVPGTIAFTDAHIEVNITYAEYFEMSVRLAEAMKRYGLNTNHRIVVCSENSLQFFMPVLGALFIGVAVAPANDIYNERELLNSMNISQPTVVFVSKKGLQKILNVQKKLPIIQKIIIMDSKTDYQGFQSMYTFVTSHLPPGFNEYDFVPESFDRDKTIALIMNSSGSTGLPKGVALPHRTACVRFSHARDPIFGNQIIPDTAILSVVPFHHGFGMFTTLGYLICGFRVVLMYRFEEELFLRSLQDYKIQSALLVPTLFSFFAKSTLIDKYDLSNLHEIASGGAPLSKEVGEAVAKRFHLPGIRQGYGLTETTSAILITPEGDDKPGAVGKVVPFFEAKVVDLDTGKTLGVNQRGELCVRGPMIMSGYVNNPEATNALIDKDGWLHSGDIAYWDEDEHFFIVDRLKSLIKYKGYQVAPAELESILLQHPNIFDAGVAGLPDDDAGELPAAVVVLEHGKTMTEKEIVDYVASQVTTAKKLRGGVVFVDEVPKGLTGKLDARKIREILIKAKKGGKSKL

For the molecule `O=[N+]([O-])c1cccc2c([N+](=O)[O-])cccc12`, the Potency is 61.4 µM (active) in experiment [1], 34.6 µM (active) in experiment [4], 30.8 µM (active) in experiment [10] and 49.2 µM (active) in experiment [13]. Also, the Potency entry in experiment [2], in experiment [3], in experiment [6], in [7], in experiment [8] and in experiment [12] was “inactive” each time. The Potency entry in experiment [14] and in experiment [15] was “inactive” in each case. Further, the molecule was called inactive in [5] and in experiment [9]. Besides, the activity change, positive = activation in [11] was -66%.

For `O=C(Nc1ccccc1)N(Cc1ccc(Cl)cc1)C1CCCC1`, the Potency in experiment [1] is 48.6 µM (active); in experiment [16], 61.1 µM (active); in experiment [6], 48.6 µM (active); in experiment [10], 54.5 µM (active). The Potency entry in [2], in [7], in [8], in [14] and in experiment [15] was “inactive” throughout. Moreover, the molecule was called inactive in experiment [5] and in experiment [9]. Further, in [11], the activity change, positive = activation is -60.6%.

Take `O=C1OC(c2ccc(O)c(S(=O)(=O)O)c2)(c2ccc(O)c(S(=O)(=O)O)c2)c2c(Br)c(Br)c(Br)c(Br)c21`: the Potency entry in [1], in experiment [2], in experiment [17], in experiment [18], in experiment [6] and in [7] was “inactive” throughout. Moreover, the Potency entry in experiment [8], in experiment [19], in [12], in experiment [13], in experiment [14] and in [15] was “inactive” each time. In experiment [9], the call was inactive.

With `Cc1cc(C)c(C(=O)P(=O)(C(=O)c2c(C)cc(C)cc2C)c2ccccc2)c(C)c1`, the Potency result in experiment [2], in [17], in [16], in experiment [3], in [20] and in experiment [18] was “inactive” throughout. The Potency entry in experiment [4], in [6], in experiment [7], in [8], in experiment [19] and in [12] was “inactive” in each case. Further, the Potency entry in experiment [13] and in [15] was “inactive” throughout. In addition, the molecule was classed as inactive in experiment [5] and in [9]. Besides, in experiment [11], the activity change, positive = activation is -2.99%.

With `COc1cc(OC)nc(NC(=O)NS(=O)(=O)c2ncccc2C(=O)N(C)C)n1`, the Potency entry in [1], in [17], in experiment [3], in experiment [20], in [18] and in experiment [6] was “inactive” each time. In addition, the Potency result in experiment [7], in [8], in [19], in [12], in experiment [13] and in [15] was “inactive” in each case. The molecule was called inactive in experiment [9].
